Over roughly 33,000 sequences, “E-score (-0.5 to 0.5)” has its median near -0.041; the highest 2% begin near 0.37. Only a selection was taken, and the highest values are over-represented in it overall.
molecular target: T1, Ecm22 (UniProt Q05958); experiment: PBM E-score (8-mer binding enrichment) (E-score (-0.5 to 0.5)); higher = stronger / more preferred TF binding; settings: protein concentration: 200 nM; construct: GST-full length
T1 sequence: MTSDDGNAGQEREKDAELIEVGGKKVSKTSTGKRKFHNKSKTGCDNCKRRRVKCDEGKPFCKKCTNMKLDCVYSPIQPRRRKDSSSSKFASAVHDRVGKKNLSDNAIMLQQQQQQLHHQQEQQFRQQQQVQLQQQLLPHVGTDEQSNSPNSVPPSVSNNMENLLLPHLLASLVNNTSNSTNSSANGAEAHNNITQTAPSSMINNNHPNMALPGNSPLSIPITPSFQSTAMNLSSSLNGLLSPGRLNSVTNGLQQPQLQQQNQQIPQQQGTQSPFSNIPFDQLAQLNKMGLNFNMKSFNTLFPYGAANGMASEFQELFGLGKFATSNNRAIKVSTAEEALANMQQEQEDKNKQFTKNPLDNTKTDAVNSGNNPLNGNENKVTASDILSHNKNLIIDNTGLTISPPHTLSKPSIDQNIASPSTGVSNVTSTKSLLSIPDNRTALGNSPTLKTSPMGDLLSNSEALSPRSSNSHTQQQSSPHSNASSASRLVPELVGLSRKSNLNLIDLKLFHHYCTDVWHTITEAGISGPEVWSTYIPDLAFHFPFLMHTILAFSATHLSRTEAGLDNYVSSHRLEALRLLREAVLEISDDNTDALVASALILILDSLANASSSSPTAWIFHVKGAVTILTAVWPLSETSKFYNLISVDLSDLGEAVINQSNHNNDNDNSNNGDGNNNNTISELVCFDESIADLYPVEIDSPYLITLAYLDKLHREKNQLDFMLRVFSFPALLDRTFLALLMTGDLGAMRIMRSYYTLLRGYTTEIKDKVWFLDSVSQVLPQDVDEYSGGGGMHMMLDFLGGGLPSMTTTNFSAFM
Protocol: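 Universal 'all 10-mer' protein binding microarrays (Agilent AMADID 015681) probed with GST-tagged S. cerevisiae TFs (full-length or DBD) made by in vitro transcription/translation (PURExpress), about 100-200 nM. Bound TF was detected with fluorescent anti-GST. Each ungapped 8-mer (which stands for itself and its reverse complement) is scored by the PBM enrichment score (E-score), a modified Wilcoxon-Mann-Whitney statistic from -0.5 to +0.5, computed with the Universal PBM Analysis Suite. Scale: above 0.35 generally sequence-specific binding.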

Sequence	PBM E-score
AGACGGTG	-0.132
GCTGCATA	-0.114
GAATACGC	0.152
GGGTATAC	0.15
ATGAACGA	0.453
AGTTTATA	0.15
ACCCGTAA	0.179
AGTTACGC	0.071
AGGACCCT	-0.235
AAACGGTT	0.262
ATCGTATA	0.488
CATAAACC	-0.0464
GATACGCA	0.231
GCTACGGA	0.232
ATAAGCCC	-0.136
GAACCTTC	-0.126
ATGATACC	0.146
GCGAACGA	0.397
ATTCGCGG	-0.00497
AAGGTACG	0.434
AGGTACTG	-0.183
ATTCTACC	-0.12
GCAGTAAA	-0.0139
ATCGTGCG	0.228
CACGATTC	0.244

Sequence	PBM E-score
CAGGAACA	-0.0447
CTGTCGAA	-0.00303
GCCGTACA	0.371
TACGACGA	0.469
CAATCGTC	-0.0527
ATTCTAAA	0.095
TACGATCA	0.443
CCGTCGTA	0.471
CATACGAC	0.451
GGCTGAAA	-0.0667
CAACGATC	0.175
AATTCGTG	-0.036
TGGGTGAA	0.0282
CACGAATG	0.052
ACCGTATA	0.459
CACGAGCG	0.201
AAACTCCG	-0.112
AAGTCGTA	0.433
CTTACGCA	0.0308
CGCGTATC	0.232
AGATCCGG	-0.0497
CGCCAGAC	0.00345
CCAAGCCC	-0.117
AACGACTC	0.388
ATGCACCA	-0.108

Sequence	PBM E-score
CGTAAAAG	0.367
CCTAAACG	0.407
TTAATAAA	0.169
AGCGATAT	0.222
CACGAACC	0.0995
GATCAGGA	-0.069
GCCACTCA	-0.196
AGAGACAT	-0.195
CCCCGTAC	0.377
CATATCCA	-0.0799
GCCCGCAC	-0.0245
AGTATAAC	0.0917
CAGATTTA	0.156
ACAATCGC	0.226
CGGCGTAG	-0.00106
CCTAGGAG	-0.239
ATCCCACA	-0.176
GAGGCTCA	-0.237
GCACGACC	-0.219
AAGGGCCC	-0.0372
ACGAGTCG	0.384
ATCGACAG	0.00794
CGTATAGC	0.477
ACCGGATC	-0.0309
CCGACGCG	0.218

Sequence	PBM E-score
ATCGAATA	0.138
ACCGACCT	0.0975
CGGCGAAA	0.0597
TGAACGAA	0.434
AACGATTG	0.384
AGTACGCG	0.197
CGCGTTTC	0.0578
AAAGGCTT	-0.177
CGACGACG	0.127
AGATACGA	0.47
TGAATTAA	0.099
ACGTACGC	0.239
ATCTGCAC	-0.117
CGTTCCGC	0.458
CTCCTTCC	-0.152
GGCGTAAA	0.159
ATATAAAC	0.212
CAAGGACA	-0.247
GACGAGTA	0.117
ACTATACG	0.463
CTTCCGTA	0.319
CGTCGATC	0.0984
AACCTTTC	-0.0282
CCGTTCGA	0.152
ATACGGAT	0.332

Sequence	PBM E-score
CATCGTCG	0.0968
ACCGCTAA	0.144
CTGTCGTC	0.161
GTTTCGGA	0.215
TCAACTGA	-0.205
ACGGCGAT	0.377
GCTTCCCC	-0.098
ATGATGAC	-0.0358
AATTTCTC	0.0237
ATATACGC	0.299
GTACGCGA	0.327
CCCCTCTA	-0.112
CTCCTCTC	-0.0778
AAAGCTGT	-0.108
GAGCGAGC	0.354
AGTCGTAC	0.46
GTTTCCTA	0.0344
GCGAGGCA	0.296
CCGAGTTA	0.0641
CGTACCTC	0.435
ACGACGCA	0.412
CCGGATAA	0.0584
CCCGGCAC	-0.159
AACGATGG	0.374
CACGAGAA	0.143

Sequence	PBM E-score
AGATTCCT	-0.227
CTCTCGAA	-0.0852
GCATACAA	0.0278
CGTATATA	0.444
TCTTCGAA	0.108
CGTGCGCA	-0.0738
GTTACGAA	0.404
ATTCTCAG	-0.308
CCACGAGA	-0.117
AACGACGC	0.448
GGTCGTAA	0.417
CACGATGA	0.19
AGTCGTGC	-0.0872
GGGGGTTA	-0.298
AAGCTCGC	0.297
GCACGTGC	-0.0189
CAGGCTGC	-0.272
GGTACGTA	0.319
ACTGGGTA	0.0533
CCACGACC	0.00845
AACCCAGC	-0.207
TCCGACCA	0.16
ACCCCCTC	-0.274
GACGTAAA	0.154
AGGGCGCG	-0.0881

Sequence	PBM E-score
ACACCGTA	0.313
GCCCGTCC	-0.279
ATTTTCCA	-0.0726
AAGCTTCA	-0.0703
GCGGGGAC	-0.152
GGCTACAA	0.042
ATGATACG	0.377
GCGAGCGA	0.31
ATGGGAGG	-0.116
CACGATGC	0.136
AGTATAGA	0.16
TCCGTAAA	0.332
AGTACCCA	-0.208
ATGTCGTG	0.0288
ACGTCTTC	-0.126
CTAGTTAA	-0.153
ACGGAACG	0.442
CCGTACGA	0.445
AACTGTTC	-0.177
ACACGAGG	0.324
GCGTGGGA	0.0285
AGCGTTTA	0.168

— the supplement of paper PMC3334620
